Mtb betalactam: beta-lactam sensitization of Mtb H37Rv, H37Rv. AID 434955, 2010. M. tuberculosis H37Rv growth with meropenem, percent inhibition. 330,000 tested, 0.27% active. inhibition, % at 25 µM; call rule not given here;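 also: growth measured after seven days incubation then overnight dye step; 0% = bacteria only wells and 100% = bacteria with antibiotic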
Mtb FBA inh: Mtb FBA enzyme inhibitors, primary screen, biochemical, fluorescence, strain H37Rv. Fructose-bisphosphate aldolase (Mycobacterium tuberculosis (strain ATCC 25618 / H37Rv)), …. purified M. tuberculosis FBA, fluorescence read-out. inhibition, % at 1 µM. 360,000 tested, 2.3% active. AID 588726, 2011;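 also: 0% = vehicle and 100% = reference inhibitor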
Rv3671c inh: Rv3671c serine protease inhibitors, primary screen, biochemical, fluorescence polarization, M. tuberculosis H37Rv; P9WHR9; inhibition, % at 5.96 µM; 320,000 tested, 0.048% active; AID 2606, 2010; in the data active = inhibition above about 38%;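 also: extracellular domain of Rv3671c used as enzyme; 0% = enzyme with DMSO and 100% = no enzyme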
Target sequence (P9WHR9 whole entry, looked up, the tested form may be a part): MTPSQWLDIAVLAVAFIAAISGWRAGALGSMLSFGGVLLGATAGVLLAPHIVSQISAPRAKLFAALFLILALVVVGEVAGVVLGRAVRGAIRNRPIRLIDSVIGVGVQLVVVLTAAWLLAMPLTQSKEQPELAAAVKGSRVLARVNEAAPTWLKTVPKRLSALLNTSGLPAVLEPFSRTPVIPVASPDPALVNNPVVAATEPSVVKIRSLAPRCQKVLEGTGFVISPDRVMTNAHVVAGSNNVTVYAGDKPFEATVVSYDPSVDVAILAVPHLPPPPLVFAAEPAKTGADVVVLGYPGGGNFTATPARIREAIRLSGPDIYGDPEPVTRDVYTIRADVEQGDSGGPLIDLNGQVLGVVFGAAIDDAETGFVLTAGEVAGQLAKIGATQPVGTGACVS
UGM FP inh: M. tuberculosis UGM enzyme inhibitors, primary screen, biochemical, fluorescence polarization, single point. 320,000 tested, 0.06% active. AID 504406, 2011. UDP-galactopyranose mutase (Mycobacterium tuberculosis (strain ATCC 25618 / H37Rv)), …. purified UGM, fluorescence polarization probe displacement. inhibition, % at 10 µM; in the data active = inhibition above about 10%, passing the limit was not always enough
GDH-TPI counter-1: GDH-TPI coupling enzyme inhibitors, primary screen, artefact control for M. tuberculosis FBA inhibitor project, biochemical, absorbance, full deck; GDH-TPI coupled enzyme counterscreen, NADH absorbance; inhibition, % at 4.8 µM; 360,000 tested, 1.2% active; AID 588335, 2011; in the data active = inhibition above about 30%;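 also: 0% = DMSO wells and 100% = wells lacking the enzyme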
RecA intein inh: Mtb RecA intein splicing inhibitors, primary screen, biochemical, fluorescence, HTS. Protein RecA (Mycobacterium tuberculosis (strain ATCC 25618 / H37Rv)), P9WHJ3. cell-free RecA intein splicing. inhibition, % (concentration not given with the values). 290,000 tested, 0.75% active. AID 2221, 2009; in the data active = inhibition above about 30%;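 also: 0% = vehicle wells and 100% = reference inhibitor control wells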
Mtb FBA confirm: M. tuberculosis aldolase blockers, biochemical, fluorescence, strain H37Rv, confirmation; purified M. tuberculosis FBA, fluorescence read-out; inhibition, % at 1 µM; 5,600 tested, 78% active; AID 651616, 2012; shares compounds with Mtb FBA inh;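 also: 0% = vehicle wells and 100% = reference inhibitor wells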
GDH-TPI counter-2: GDH-TPI coupling enzyme inhibitors, artefact control for M. tuberculosis FBA inhibitor project, biochemical, fluorescence, high throughput | shares compounds with Mtb FBA inh | GDH-TPI coupled enzyme counterscreen | inhibition, % at 1 µM | 5,600 tested, 81% active; in the data active = inhibition above about 10%
Numbers without * were called inactive; x = no result shown; + = active, no number. The list is not random: actives were taken first. Their share in the collection is about 4%. Rule as the data show it, unless noted: active = inhibition above about 27%; inactive = the rest.

SMILES	Mtb betalactam	Mtb FBA inh	Rv3671c inh	UGM FP inh	GDH-TPI counter-1	RecA intein inh	Mtb FBA confirm	GDH-TPI counter-2
Cc1ccc(C(C)C)c2c1C(c1ccc3c(c1)OCO3)CC(=O)O2 (centres undefined)	x	0	x	x	-6	x	x	x
CCOC(=O)c1ccc(-c2ccc3c(=O)c4ccccc4n(C)c3c2)cc1F	98	57*	-11	0	13	-9	133*	117*
CCC(=O)N/C(N)=N/c1nc(C)c2cc(OC)ccc2n1	24	40*	-7	-2	6	-5	+	+
O=C(Nc1ccccc1)c1ccc(-c2ccc(F)cc2)s1	91	1	2	-1	8	-1	x	x
Cc1cc(N2CCOCC2)nc2ccc(NC(=O)CCC(=O)N3CCCCC3)cc12	54	37*	-2	2	-1	-3	44*	33*
C[C@H]1CN([C@@H](C)CO)C(=O)CCCn2cc(nn2)CO[C@@H]1CN(C)C(=O)Nc1ccccc1F	x	-1	x	x	1	x	x	x
CCc1cc(=O)oc2cc(C)cc(OC(C)C(=O)NCCCN3CCOCC3)c12 (centres undefined)	6	59*	-4	0	4	-2	85*	60*
CC1=CC(c2ccccc2)n2nc(N3C(=O)CCC3=O)nc2N1 (centres undefined)	15	104*	-5	4	3	-17	74*	41*
CCOC(=O)CCC(NC(=O)c1ccc(Nc2nc3ccccc3nc2C(=O)OCC)cc1)C(=O)OCC (centres undefined)	x	-1	x	x	-3	x	x	x
CCOC(=O)c1nc(N)c(C(=O)OCC)[nH]1	-10	59*	3	-3	6	-2	198*	166*
COc1ccc(C2C3=C(CCCC3=O)Nc3c(-c4ccccc4)c(C)nn32)cc1 (centres undefined)	-4	97*	-2	2	45*	-3	169*	135*
Cc1cc(=O)oc2n[nH]c(-c3ccccc3)c12	-1	17	12	-2	0	0	x	x
Cc1ccc(S(=O)(=O)NN2C(=O)c3ccccc3NC2(C)C)cc1	1	36*	6	0	4	-6	+	+
COc1ccccc1CN(C)C(=O)c1ccc(S(=O)(=O)Nc2c(C)n(C)n(-c3ccccc3)c2=O)cc1	-10	0	8	1	-4	x	x	x
Cc1cccn2c(=O)c3cc(C(=O)NCc4ccco4)c(=N)n(C4CCCC4)c3nc12	2	90*	5	-2	13	-61	78*	63*
CCn1cc(/C=C(\NC(=O)c2ccccc2Cl)C(=O)N2CCOCC2)c2ccccc21	3	0	1	3	25	0	x	x
Cc1ccc(C)c(N(CC(=O)NCc2ccc3c(c2)OCO3)C(=O)CCC(=O)Nc2ccccn2)c1	-10	10	8	-1	-3	7	x	x
CCOc1cc(/C=N/NC(=O)CCCC(=O)NC2CCCCC2)ccc1O	3	56*	12	-1	12	-4	24	14*
Cc1ccc2nc(NCC(=O)O)nc(-c3ccccc3)c2c1	1	30*	-2	2	-1	-122	54*	46*
O=C(COc1ccc(F)cc1)N(Cc1ccco1)C1CCS(=O)(=O)C1 (centres undefined)	7	5	6	0	7	0	x	x
Nc1nc(-c2ccc3c(c2)OCCO3)cs1	95	-1	9	1	-2	-2	x	x
COc1ccc(-c2cc(C(F)(F)F)nc(SCC(=O)NCc3cnn(C)c3C)n2)cc1OC	1	4	-2	-3	26	2	x	x
c1ccc(-c2nc(-c3cccs3)[nH]c2-c2ccccc2)cc1	-4	63*	4	0	18	x	+	178*
Cc1ccc(-c2nc(CN3CCCCC3)cc(CN3CCCCC3)c2O)cc1	1	59*	6	-2	8	2	144*	122*
CC(OC(=O)c1cccnc1Cl)C(=O)Nc1ccc2c(c1)OCCO2 (centres undefined)	4	35*	0	1	-1	x	161*	130*
SMILES	Mtb betalactam	Mtb FBA inh	Rv3671c inh	UGM FP inh	GDH-TPI counter-1	RecA intein inh	Mtb FBA confirm	GDH-TPI counter-2
COc1ccc(OC)c(/C=N/NC(=O)C(O)c2ccccc2)c1 (centres undefined)	2	101*	4	0	15	-3	82*	62*
Cc1ccc2nc(-c3ccc(NC(=O)CCN4C(=O)c5ccccc5C4=O)cc3)sc2c1	8	97*	2	2	10	-3	162*	122*
CCC(CC)C(=O)N(C)c1c(C)nc2c(OCc3ccc(Cl)cc3Cl)cccn12	x	4	x	x	12	x	x	x
Cc1ccc(-n2c(C)cc(/C=N/NC(=O)Cn3c4ccccc4c(=O)c4ccccc43)c2C)cc1	94	74*	-16	0	12	-47	133*	119*
COc1ccccc1-c1cc(C(=O)O)c2c(=O)n(C)c(=O)n(Cc3ccccc3)c2n1	-4	38*	-6	3	3	-4	-3	-5
COCCCNC(=O)c1c(N)n(-c2ccc3c(c2)OCO3)c2nc3ccccc3nc12	-9	7	-12	3	19	6	x	x
O=C(Nc1cccc(-c2cn3ccccc3n2)c1)C1CC1	-1	36*	-2	-2	14	-1	112*	88*
CC(C)n1cnc2c(Nc3cccc(Cl)c3)nc(NCCCO)nc21	58	34*	15	-1	1	1	130*	98*
Cc1ccc(C2(C)NC(=O)N(CC(=O)NC(=O)NC(C)C)C2=O)cc1 (centres undefined)	-3	3	8	1	6	-1	x	x
CN1CCc2c(C#N)c(N3CCCCC3)nc(N3CCOCC3)c2C1	-1	x	0	2	x	-3	x	x
O=C1NCCOC(=O)[C@@H](Cc2ccc(F)cc2)C/C=C\C[C@@H]1CC(=O)N(CCO)Cc1ccccc1	-1	1	5	2	-11	x	x	x
CC[C@]12c3[nH]c4cc(-c5ccco5)ccc4c3CCN1C(=O)[C@@H](CC(=O)NCCc1ccccn1)C[C@@H]2C(=O)N1CCN(C(=O)C2CC2)CC1	x	30*	x	x	4	x	47*	33*
Cc1cc(=O)[nH]c2nc3ccccc3n12	x	47*	x	x	16	x	76*	60*

Bioassay records deposited in PubChem by several laboratories.
